# Compound activity (PubChem BioAssay)
# Gal4-VP16 FLuc: inhibits Gal4-VP16 luciferase reporter, ROR gamma counter-screen | 3.5% of 310,000 active | Drosophila S2 Gal4-VP16 UAS-luciferase, luminescence, 20 h | Potency, µM (series often up to 53.6 µM), for inactives: at the top dose activity, negative = inhibition, most hits filed as inhibitors;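 also: Gal4-VP16 expression switched on by copper sulfate through the metallothionein promoter; nearly all actives have a fitted effect of over 50% in size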
# RORg inh: blocks mouse ROR gamma transcriptional activity. Potency, µM (titrated, usually from 53.6 µM), for inactives: top-dose activity change, negative = inhibition, most hits filed as inhibitors. 5.4% of 310,000 active. AID 2551. Drosophila S2 Gal4-RORgamma UAS-luciferase reporter, 20 h; also: nearly all actives have a fitted effect of over 60% in size
# Target sequence (P51450 whole entry, looked up, the tested form may be a part): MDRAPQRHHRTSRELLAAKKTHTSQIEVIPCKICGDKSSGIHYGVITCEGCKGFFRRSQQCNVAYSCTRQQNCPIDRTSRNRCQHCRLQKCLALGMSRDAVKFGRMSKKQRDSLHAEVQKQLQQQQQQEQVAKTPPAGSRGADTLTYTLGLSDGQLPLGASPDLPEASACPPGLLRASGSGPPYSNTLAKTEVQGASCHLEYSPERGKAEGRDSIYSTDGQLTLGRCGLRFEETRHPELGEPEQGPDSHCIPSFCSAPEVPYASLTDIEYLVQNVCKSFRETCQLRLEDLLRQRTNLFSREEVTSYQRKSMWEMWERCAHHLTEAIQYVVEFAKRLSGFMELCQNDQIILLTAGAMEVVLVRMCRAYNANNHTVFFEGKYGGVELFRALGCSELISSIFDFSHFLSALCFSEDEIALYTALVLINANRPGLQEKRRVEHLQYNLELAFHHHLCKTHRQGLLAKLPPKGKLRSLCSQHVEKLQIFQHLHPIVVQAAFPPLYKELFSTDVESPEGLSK
#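 Luciferase reporter read in Schneider cells carrying Gal4-RORγ (mouse) and UAS-Photinus luciferase; cells given compound 1 h before 700 uM copper sulfate induction, then incubated 20 h at ambient temperature.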
# DT40 TDP1 CPT: growth inhibition of DT40 Tdp1-/-;hTDP1 cells with camptothecin (screen for TDP1 inhibitors). 12% of 420,000 active. AID 686979. chicken DT40 Tdp1-/-;hTDP1 cells + 20 nM CPT, ATP luminescence, 48 h. Potency, µM (titrated, usually from 46.2 µM), for inactives: top-dose activity change, negative = growth inhibition, most hits filed as inhibitors; also: nearly all actives have a fitted effect of over 55% in size
#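 Chicken DT40 Tdp1-/- cells complemented with human TDP1, 400 cells/well, exposed to compounds plus 20 nM camptothecin for at least 48 h at 37 C; viability read as ATP content by CellTiter-Glo luminescence.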
# TDP1 inh: blocks human tyrosyl-DNA phosphodiesterase 1. Q9NUW8. recombinant TDP1, AlphaScreen DNA substrate cleavage. Potency, µM (top dose mostly 130 µM), without a hit: at the highest dose activity change, negative = inhibition, hits mostly inhibitors. 0.28% of 350,000 active. AID 485290; also: nearly all actives have a fitted effect of over 40% in size
#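 Recombinant E. coli-expressed Tdp1 (1 nM) preincubated with compound 15 min at RT, then 5'-biotin/3'-phosphotyrosine-FITC DNA substrate (15 nM) added for 5 min. AlphaScreen beads (10 ug/ml) added, 10 min RT; tyrosine-FITC cleavage read as signal loss.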
# DT40 TDP1 no CPT: qHTS for Inhibitors of human tyrosyl-DNA phosphodiesterase 1 (TDP1): qHTS in cells in absence of CPT; DT40 Tdp1-/- hTDP1 cells, no CPT, ATP luminescence, 48 h; Potency, µM (top dose mostly 46.2 µM), for inactives: at the top dose activity change, negative = growth inhibition, hits mostly inhibitors; 15% of 420,000 active; AID 686978, 2013; also: nearly all actives have a fitted effect of over 55% in size
#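 DT40 Tdp1-/-;hTDP1 cells, no CPT (DMSO vehicle only), 400 cells/well; compounds pin-transferred; ≥48 hr, 37 °C; CellTiter-Glo 30 min RT dark, luminescence read.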
# Active calls of the source: *; ? = inconclusive; . = no result given; [ ] = remark or other dose. Compounds with a hit are over-represented: about 19% of the library has one in this group of screens. Calls follow the shape of the dose curve; as a rule, active = well fitted curve in the direction sought with a large enough effect; inconclusive = small, poorly fitted or top-dose-only effect, or another doubt; inactive = no such curve, though single readings can be large; an effect the other way counts as inactive or inconclusive. % is scaled to controls: 0 for no effect and ±100 for the full control effect; potency is read from the fitted curve at half-maximal effect.
SMILES,Gal4-VP16 FLuc,RORg inh,DT40 TDP1 CPT,TDP1 inh,DT40 TDP1 no CPT
CCn1nnnc1Sc1nc(C)nc2scc(-c3ccccc3)c12,.,.,?,.,8.9µM*
CCc1ccc2c(c1)c(=O)c(C(=O)c1ccccc1)cn2CC(=O)Nc1ccc(C)c(Cl)c1,.,.,21µM*,1%,12µM*
COc1cc2c(cc1OC)C(Cc1ccccc1[N+](=O)[O-])=NCC2,.,.,?,.,23µM*
NCCO/C=C/[C@H](N)C(=O)O,1%,15%[10 µM],-2%,-2%,-1%
O=[N+]([O-])c1cc2c(c([N+](=O)[O-])c1)Nc1ccccc1O2,.,.,12µM*,.,7.3µM*
NC(c1csc(Nc2nncc3ccccc23)n1)C1CCCCC1 (stereo not drawn),.,.,5.8µM*,.,5.8µM*
CCOc1ccc(NC(=O)c2cn(CC(C)C)c(=O)c3c2c2ccccc2n3C)cc1,-13%,16%,?,-1%,8.2µM*
CCOc1ccccc1NC(=O)CSc1nc2cc(OC)c(OC)cc2c2nc(-c3ccccc3)nn12,.,.,39%,-2%,7%
COc1cccc(N2CCN(S(=O)(=O)c3ccc4c(c3)oc(=O)n4C)CC2)c1,-17%,-4%,8%,-17%,10%
COc1c(C)cccc1C(=O)Nc1ccc(CN2CCCCC2)cc1,5%,5%,-9%,-1%,1%
CC(=O)Nc1nnc(-c2ccco2)o1,6%,-19%,15%,4%,4%
CCOCCCNC(=O)c1ccc2c(c1)N(CC)C(=O)c1ccccc1S2=O (stereo not drawn),1%,-2%,?,.,?
CCOC(=O)CC1C(=O)NCCN1S(=O)(=O)c1ccc(OC)cc1 (stereo not drawn),2%,-7%,16%,0%,3%
CCN(Cc1ccccc1)C(c1cc2cc(C)cc(C)c2[nH]c1=O)c1nnnn1CCOC (stereo not drawn),-19%,32%,?,0%,?
COc1cccc(-c2cnc3c(NC(C)=O)cc(-c4cccc(NS(C)(=O)=O)c4)cn23)c1,.,.,26µM*,.,23µM*
Cc1ccc(CNC(=O)CCc2c(C)nc3c(c(C)nn3-c3ccc(C)cc3)c2C)cc1,-2%,-27%,-12%,.,12%
COc1ccc(-c2nnc(-c3ccc(C)cc3)o2)cc1,?,?,23%,.,-23%
CCOc1ccc(C(=O)c2ccc(OCC)c(N)c2)cc1N,-2%,0%,?,5%,29µM*
Cn1ncc(Cl)c1C(=O)N/N=C/c1ccccn1,-1%,1%,?,8%,?
CCOC(=O)c1oc2ccccc2c1NC(=O)c1cccc(OC)c1OC,3%,-16%,16µM*,-3%,18µM*
COc1ccc(/C=N/NC(=O)CCn2nnc3ccccc32)cc1,1%,31%,-2%,8%,-28%
COc1ccc(OC)c(NS(=O)(=O)c2ccc(-n3cccn3)cc2)c1,.,.,?,0%,10µM*
CC(C)(C)c1nc(CN2CCCCC2)cc(CN2CCCCC2)c1O,-15%,-11%,18µM*,3%,?
O=C(NCCN1CCOCC1)c1cc(-c2ccco2)on1,10%,-18%,15µM*,7%[56.1 µM],15µM*
Cc1sc2ncnc(-n3cnc4ccccc43)c2c1C,5%,-27%,?,0%,?
SMILES,Gal4-VP16 FLuc,RORg inh,DT40 TDP1 CPT,TDP1 inh,DT40 TDP1 no CPT
C[C@@H](C(=O)NCC1CC1)[C@@H]1C[C@@]1(C)[C@@H](NC(=O)OCc1ccccc1)c1ccccc1,0%,?,?,0%,15µM*
CC(=O)Nc1ccc(C(=O)OCC(=O)N2CCC(Cc3ccccc3)CC2)cc1,.,.,-23%,2%,-28%
COc1ccccc1OCCCCN1CCCCC1,-1%,-1%,-2%,.,7%
COc1cccc(CNS(=O)(=O)c2ccc3c(c2)CCN3C(=O)C2CC2)c1,1%,34%,?,8%,?
Cc1ccccc1CSc1nc2cccnc2n1Cc1ccc(C(=O)NCCc2cccs2)cc1,.,.,13µM*,7%,16µM*
COc1ccc(-n2c(SCC(=O)NCC3CCCO3)nc3n[nH]c(C)c3c2=N)cc1 (stereo not drawn),-6%,18%,?,-3%,18µM*
CC1CCCCN1S(=O)(=O)c1ccc(NC(=O)c2cccs2)cc1 (stereo not drawn),-2%,30%,?,-2%,?
Cc1ccc(C)n1CCN1CCN(C(=O)c2ccco2)CC1,0%,1%,?,2%,?
Cc1ccc2c(c1)c1c(c(=O)n(-c3ccccc3C)c(=O)n1CC(=O)NCc1ccccc1)n2C,.,.,?,3%,18µM*
COC(=O)[C@@H]1C[C@@H]2CC[C@@H](O)C[C@@H]2N1Cc1ccc(C(F)(F)F)cc1,7%,14%,?,10%,?
O=C1C(=O)c2c(ccc3ccccc23)-c2ccccc21,.,.,0.58µM*,.,0.52µM*
C=CCn1c2ccccc2c(=O)c2cc(C#CC3(O)CCCCC3)ccc21,?,?,16µM*,.,18µM*
CC1=CS(=O)(=O)CC1Sc1nc2ccccc2[nH]1 (stereo not drawn),1%,-5%,-19%,6%,-18%
Cc1cc(C)c(NC(=O)Cn2c(=O)n(CCC(=O)N3CCc4ccccc4C3)c(=O)c3ccccc32)c(C)c1,.,.,13µM*,6%,0.52µM*
CCOc1ccc(N2C(=O)C3C(c4ccc(OC)cc4OC)NC(CCSC)(C(=O)OC)C3C2=O)cc1 (stereo not drawn),19%,7%,-9%,.,-4%
COc1ccc(Cl)cc1N1C(=O)/C(=C/c2sccc2C)N=C1SCC(=O)NC1CC1,.,.,?,.,16µM*
COCCCNc1nc2cc(OC)c(OC)cc2c2nc(-c3ccccc3)nn12,-1%,4%,15µM*,-1%,7.3µM*
COC/C=C/c1cc(F)c(S(=O)(=O)N2CCN(S(=O)(=O)c3ccc4c(c3)OCCO4)CC2)cc1F,.,.,.,0%,.
Cc1ccc(NC(=O)CN(C)C(C)C(=O)Nc2ccc(S(=O)(=O)N3CCCC3)cc2)cc1 (stereo not drawn),.,.,18µM*,.,23µM*
O=C(Nc1ccccc1C(=O)NCc1ccccc1)C1=CSCCO1,5%,-2%,-8%,3%,-28%
C[C@H](CO)N1C[C@H](C)[C@@H](CN(C)S(=O)(=O)c2ccccc2)Oc2ccc(NC(=O)Nc3ccc(C(F)(F)F)cc3)cc2C1=O,.,.,21µM*,0%,?
O=C(c1ccc(Br)cc1)c1sc(N2CCOCC2)nc1-c1ccccc1,-5%,4%,?,-6%,21µM*
CCN(CC)C(=O)c1sc2nc(-c3ccc(OC)cc3)cn2c1C,0%,-29%,-17%,0%,?
